Assay results as given in PubChem BioAssay (NCI).
Compounds without any hit were thinned out: in the full panel of roughly 83,000, 20% have a hit.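 Single-dose data. Exposure time 48 hours. Values below 10 considered active.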 Unmarked numbers belong to inactive results. Calls of active or inactive are those of the source.

Columns and labels:
Test in all cases: NCI-60 one-dose screen, 48 h (100 = growth as untreated, 0 = no growth, -100 = all killed)
Details in all cases: 10 µM unless noted
SR leukemia = test system: SR leukemia
RPMI-8226 leukemia = test system: RPMI-8226 leukemia
OVCAR-8 ovarian = test system: OVCAR-8 ovarian
OVCAR-5 ovarian = test system: OVCAR-5 ovarian
OVCAR-4 ovarian = test system: OVCAR-4 ovarian
SK-OV-3 ovarian = test system: SK-OV-3 ovarian
IGROV1 ovarian = test system: IGROV1 ovarian
OVCAR-3 ovarian = test system: OVCAR-3 ovarian
HS 578T breast = test system: HS 578T breast
NCI/ADR-RES ovarian = test system: NCI/ADR-RES ovarian
T-47D breast = test system: T-47D breast
BT-549 breast = test system: BT-549 breast
MDA-MB-435 melanoma = test system: MDA-MB-435 melanoma
SW-620 colon = test system: SW-620 colon
MCF7 breast = test system: MCF7 breast
HCT-116 colon = test system: HCT-116 colon
HCC-2998 colon = test system: HCC-2998 colon
KM12 colon = test system: KM12 colon

SMILES	growth (SR leukemia)	growth (RPMI-8226 leukemia)	growth (OVCAR-8 ovarian) [%]	growth (OVCAR-5 ovarian) [%]	growth (OVCAR-4 ovarian) [%]	growth (SK-OV-3 ovarian)	growth (IGROV1 ovarian)	growth (OVCAR-3 ovarian)	growth (HS 578T breast)	growth (NCI/ADR-RES ovarian)	growth (T-47D breast)	growth (BT-549 breast)	growth (MDA-MB-435 melanoma)	growth (SW-620 colon)	growth (MCF7 breast)	growth (HCT-116 colon)	growth (HCC-2998 colon) [%]	growth (KM12 colon)
CCCCCCCCN(CCCCCCCC)C(=O)CCl	83.1%	106%	89.4	120	97	109%	-18.2% (active)	108%	85.1%	94.7%	89.7%	98.5%	108%	104%	99.6%	90.8%	103	112%
CCOC(=O)C1=C(C(=O)OCC)N(c2cc(OC)c(OC)c(OC)c2)C(N)=C(C#N)C1c1cc(=O)[nH]c2ccccc12 (stereo unspecified)	93.5%	114%	105	101	101	97%	98.2%	110%	97.2%	101%	95.4%	96.5%	96.6%	99.2%	96%	100%	108	102%
c1coc(CNc2c3ccccc3nc3ccccc23)c1	34%	56.6%	47.5	76.4	56.2	70.9%	61.8%	96.9%	84%	44.8%	69.3%	97.4%	87.6%	42.3%	21.3%	24.1%	68.9	85.5%
Nc1nc(NC2CC2)cc(-c2cccc(Cl)c2Cl)n1	14.3%	74.2%	70	87.1	73.4	64.7%	65.6%	36.8%	64.7%	25%	32.2%	54.7%	-12.2% (active)	21.5%	20.3%	42.2%	55.8	47.8%
O=C(/C=C/c1cn(-c2ccccc2)nc1-c1ccccc1)OCc1cn(-c2cccc([N+](=O)[O-])c2)nn1	87.4%	80.4%	82.6	94.1	83.3	83.5%	98.2%	96.8%	89.9%	95.4%	78.2%	94.7%	94%	90.6%	86.8%	82.3%	96.7	98.6%
C=C1C(=O)O[C@H]2[C@H]1CC/C(COC(=O)NCc1c[nH]c3ccc(OC)cc13)=C\CC[C@@]1(C)O[C@@H]21	8.82% (active)	-25.8% (active)	21.3	45.2	19.9	68.3%	-21.7% (active)	-84.2% (active)	61.8%	73.1%	-52% (active)	-24% (active)	22.3%	-57.6% (active)	5.33% (active)	-79.4% (active)	45.1	51.3%
COc1ccc(/C=C(\C#N)c2cc(OC)c(OC)c(OC)c2)cc1	12.1%	12.3%	15.6	38.6	35.4	-6.74% (active)	17.9%	-25.1% (active)	36%	2.63% (active)	55.7%	27.3%	0.449% (active)	29.7%	3.63% (active)	1.54% (active)	21.7	6.76% (active)
CCOC(=O)c1ccc2c(c1)nc(-c1ccc(Cl)cc1)n2-c1cc(C(C)(C)C)[nH]n1	-22.3% (active)	75.6%	70.1	60.5	63.5	18.9%	42.3%	13.5%	53.9%	4.4% (active)	49.3%	16.8%	-31.2% (active)	42.1%	9.39% (active)	8.57% (active)	56.1	29.9%
CC(C)[C@@]12C[C@@H](OC(=O)C3CO3)[C@@](C)(O1)[C@@H]1CC[C@@H](C)[C@H]1[C@@H]2OC(=O)/C=C/c1ccccc1 (stereo partly specified)	74.6%	89.1%	22.4	100	111	76.9%	74.6%	90.4%	-21.2% (active)	59.4%	58.8%	77.1%	109%	98.3%	85.7%	85.9%	95	99.7%
COc1cc(NCCC2CCCCN2)c2ncccc2c1OC (stereo unspecified)	73.8%	68.2%	62.7	115	36.8	116%	4.24% (active)	4.97% (active)	86.6%	81.7%	38%	91.6%	-62.6% (active)	74.9%	57.3%	46.9%	80.6	87.5%
O/N=C1\c2ccccc2-c2ccc(Br)cc21	102%	105%	105	113	104	113%	116%	118%	158%	115%	97.2%	115%	113%	119%	91.1%	114%	102	115%
CC1=CC(=O)OC1C/C=C(\C)CCC1[C@@]2(C)CCC[C@@](C)(C(=O)O)C2CC[C@@]1(C)O (stereo partly specified)	33.2%	24.3%	42.8	111	75.5	98.1%	107%	56%	38.5%	91.8%	87.3%	67.3%	16.7%	32.4%	28.8%	27.9%	44	26.4%
CCN(CC)c1ccc2c(cc1=O)[C@@H](NC(C)=O)CCc1cc(OC)c(OC)c(OC)c1-2	-14.1% (active)	14.9%	12.3	54.1	48.2	24.3%	28%	-24.9% (active)	40.5%	85.7%	82.2%	1.73% (active)	-43.9% (active)	23.3%	14.9%	3.75% (active)	22.9	5.97% (active)
Nc1c(N)c2ccccc2c2ccccc12	94.1%	94.8%	99.1	107	96.5	102%	117%	116%	104%	101%	104%	112%	107%	103%	98.3%	114%	103	116%
O=C(CSc1nc2c(n1Nc1ccccc1)-c1ccccc1SC2)Nc1nccs1	82.7%	90.7%	97.3	103	102	109%	91.4%	98.6%	93.5%	90.4%	97.6%	127%	103%	97.5%	96.3%	88.3%	99.7	102%
COc1cc(NCC(O)CN(CC(C)C)CC(C)C)c2ncccc2c1 (stereo unspecified)	50.6%	37.6%	63.3	101	19.5	87.4%	74.3%	47.4%	84.7%	92.4%	1.96% (active)	95.2%	107%	74.9%	-25.6% (active)	80.2%	93.6	96%
Cc1ccc(Nc2cccc3ccccc23)cc1	62.1%	76.5%	96.2	93.2	78.9	101%	73.2%	89.1%	83.4%	78.1%	65.1%	103%	29.7%	77.7%	38.4%	80.7%	88.1	59.4%
